As usually defined, the inhibition is the drop in the measured response relative to a control, in per cent.

Among all 360,000 compounds or so, about 5,000 (1.4%) were called active. Shown is part of a subset that was picked to be rich in actives. Values without a mark were called inactive.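 How the source made its calls: active means inhibition of 50% or more, scaled per plate between neutral and stimulator controls; inactive means the rest.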

This experiment in a line: mitochondrial permeability transition pore inhibitors, primary screen, biochemical, isolated mouse mitochondria, absorbance (AID 602449).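 Further: 0% = DMSO wells given calcium and 100% = 1 mM EGTA wells.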 Particulars: Ca2+ swelling absorbance, 30 min, at 10 µM, active compounds read high.
For `Cc1ccc(C(=O)NCC(=O)O)s1`, the inhibition was -1.7%.

`C[C@H](CO)N1C[C@H](C)[C@@H](CN(C)C(=O)NC2CCCCC2)Oc2ccc(NC(=O)c3ccncc3)cc2C1=O`: the inhibition was -0.8%.

Turning to `COc1ccc(C2(C)ON(c3ccccc3C(F)(F)F)C2=O)cc1` (configuration not stated), the inhibition is -1.7%.

On to `Cc1c(Cl)c([N+](=O)[O-])nn1CC(=O)NCC1CCCO1` (configuration not stated), for which the inhibition was -1.6%.

For the compound `CCOC(=O)N1CCC(NC(=O)CN2C(=O)COc3ccc(C(C)(C)C)cc32)CC1`, the inhibition was -0.9%.

For the compound `O=S(=O)(O)c1cc2onnc2c2ccccc12`, the inhibition is 0.1%.

As for `COc1cccc(C(O)c2nc3ccccc3n2C)c1` (configuration not stated), the inhibition was -0.2%.

As to `C=CCN(CC=C)S(=O)(=O)c1ccc(C(=O)Nc2nc3c(s2)CCc2ccccc2-3)cc1`, the inhibition is -1.2%.

Regarding `Cc1oc2cc([N+](=O)[O-])c(O)c([N+](=O)[O-])c2c1C(=O)c1ccc(Br)cc1`, the inhibition is 74.4% (active).

For `Cc1cc(NC(=O)Nc2ccc(Cl)cc2)n(-c2ccccc2)n1`, the inhibition was 70.8% (active).

For `CCC(C)(C)c1ccc(Oc2ccc(NC(=O)COC(=O)C3=COCCO3)cc2)cc1`, the inhibition was 79.2% (active).

On to `CC1(c2ccc3ccccc3c2)NC(=O)NC1=O` (configuration not stated), for which the inhibition is 0.6%.

On to `Fc1ccc2[nH]c3c(N4CCSCC4)ncnc3c2c1`, for which the inhibition is 80.7% (active).

Take `Cc1cc(C(=O)NCCc2ccc(Cl)cc2)n(-c2ccccc2)n1`: the inhibition was 1%.

Consider `CCCCOC(=O)CCCc1ccc([N+](=O)[O-])cc1[N+](=O)[O-]`, for which the inhibition is 1.5%.

`Cc1cc(C(=O)CSc2nc(N)cc(=O)[nH]2)c(C)n1Cc1ccco1`: the inhibition is 64.3% (active).

Turning to `CC1=NN(/C(=N\c2nnc(C)s2)Nc2ccccc2)[C@H](c2ccc(C)cc2)S1`, the inhibition was 0.1%.

For `CC(C)N(C(=O)[C@H]1C[C@H](CC(=O)NC(C)(C)C)C(=O)N2CCc3c([nH]c4ccc(Cl)cc34)[C@]12C)C(C)C`, the inhibition was -1.7%.

For `Cc1cc(C)nc(NS(=O)(=O)c2ccc(N/C=C\C(=O)c3cccs3)cc2)n1`, the inhibition is -0.9%.

Turning to `O=C(COc1ccc(Cl)cc1)Nc1ccc2c(c1)OCO2`, the inhibition was -0.4%.

`Cc1ccc(CS(=O)(=O)CCC(=O)NC2CC2)cc1`: the inhibition was -1.1%.

For the compound `O=C1CCC(C(=O)N2CCCCO2)CN1Cc1cccc(C(F)(F)F)c1` (configuration not stated), the inhibition was 0.5%.

Consider `O=C1NCCn2nc3ccccc3c21`, for which the inhibition is 2.9%.

For `Cc1ccc(C)c(S(=O)(=O)N2CCN(c3ncnc4sccc34)CC2)c1`, the inhibition was 86.5% (active).

Turning to `CCCC1=Nc2cc(C(=O)NCCN3CCCC3)ccc2Sc2ccccc21`, the inhibition is -1.2%.

On to `Cc1nc(N2CCOCC2)c2c(C)c(C(=O)Nc3ccc(C(F)(F)F)cc3)sc2n1`, for which the inhibition is 72.5% (active).

As to `CCCCC(=O)NNC(=S)NC(=O)C(c1ccccc1)c1ccccc1`, the inhibition was 69.1% (active).

For the compound `CC(NS(=O)(=O)c1ccc(Cl)cc1)C(=O)Nc1ccc2c(c1)OCCO2` (configuration not stated), the inhibition was -0.3%.

Consider `O=C(NNC(=O)c1ccc(-n2cncn2)c([N+](=O)[O-])c1)c1ccccc1`, for which the inhibition is -2.8%.

As for `CS(=O)(=O)N(Cc1ccccc1)c1ccc(C(=O)NN=C2CCCCCC2)cc1`, the inhibition was 0.9%.

Take `O=C(Nc1cc(S(=O)(=O)N2CCOCC2)ccc1Cl)c1cc(=O)c2ccccc2o1`: the inhibition was -1.5%.

With `c1ccc2cc3c(NCCN4CCOCC4)ccnc3cc2c1`, the inhibition was 1.4%.

Turning to `CC(C)c1ccc(NC(=S)NC2CC3C=CC2C3)cc1` (configuration not stated), the inhibition is 73.8% (active).

Regarding `CCn1cc(CN2CCC(C(=O)Nc3cccc(-c4cccc(Cl)c4)c3)CC2)c(C)n1`, the inhibition was 0.6%.

Consider `O=C(Cc1ccccc1)Nc1c(C(=O)N2CCCCCC2)cnn1-c1ccccc1`, for which the inhibition is -1.2%.

Regarding `CCn1c(CNC(=O)c2cc(OC)c(OC)c(OC)c2)cc2cc(C)ccc21`, the inhibition was 68.8% (active).

In the case of `CN(N)c1nc(N2CCCC2)nc(N2CCCC2)n1`, the inhibition was 1.8%.

Take `Cc1ccc(SCCSc2ncccn2)cc1`: the inhibition is 1.5%.

Turning to `COCCCn1c(=O)/c(=C/c2ccccc2OC(C)C)s/c1=C(\C#N)C(=O)Nc1ccc(C(=O)O)cc1`, the inhibition is 0.6%.

In the case of `COc1ccc(NS(=O)(=O)c2ccc(NC(=O)c3ccc(N(C)S(C)(=O)=O)cc3)cc2)cc1`, the inhibition was 21.3%.

In the case of `COc1ccc(N2CCN(CCCNC(=O)C3CCN(S(=O)(=O)N4CCOCC4)CC3)CC2)cc1`, the inhibition is -2.8%.

Turning to `O=C(CCl)Nc1ccc(Sc2ccc(NC(=O)CCl)cc2)cc1`, the inhibition is 6%.

As for `Clc1ccc(C2=CSC3=Nc4cccc5cccc(c45)N23)cc1`, the inhibition was 6.8%.

On to `Cc1cccnc1NC(=O)Cn1c(=O)oc2ccccc21`, for which the inhibition was -0.1%.

`COc1ccc(NS(=O)(=O)c2ccc(N3CCN(CCO)CC3)c([N+](=O)[O-])c2)cc1`: the inhibition is 2.1%.

For `CCOC(=O)CSc1nc(C)c(Oc2ccc(Cl)cc2Cl)c(=O)[nH]1`, the inhibition was 2.7%.

Turning to `COc1ccc(NC(=O)COC(=O)c2ccc(NS(=O)(=O)/C=C/c3ccccc3)cc2)cc1`, the inhibition is -9%.

In the case of `O=c1cc(O)c(-c2cccc(C(F)(F)F)c2)c(Cl)[nH]1`, the inhibition was 3.7%.

`O=C(NCc1ccncc1)C1CCCN(S(=O)(=O)c2ccc(Br)cc2)C1` (configuration not stated): the inhibition is -0.9%.

Consider `CC(=O)N(CC1CCCO1)C1(C(=O)NC2CCCC2)CCCCC1` (configuration not stated), for which the inhibition is 1.8%.

As to `Cc1nn(-c2ccccc2)c(CC(C)(C)C(=O)O)c1C(=O)O`, the inhibition was -5.4%.

For the compound `CCCN1C2=C(C(=O)CCC2)C(c2ccc(O)c(Br)c2)C2=C1CCCC2=O`, the inhibition is 0.7%.

In the case of `CCOc1cccc2c1OC1(CCCCC1)N1N=C(c3cccnc3)CC21` (configuration not stated), the inhibition is 0.5%.

For the compound `CCC(=O)N1CCc2cc(S(=O)(=O)CCC(=O)N3CCN(c4ccccc4F)CC3)ccc21`, the inhibition was 0.5%.

In the case of `Cn1nccc1C(=O)NC1CCCc2c1cnn2-c1ccccc1F` (configuration not stated), the inhibition is 102% (active).

As for `COC(=O)c1noc(C)c1-c1ccnn1C(=O)c1ccc(Cl)cc1`, the inhibition is 5%.

On to `Cc1ccc(-c2csc(NC(=O)C3=COCCO3)n2)cc1C`, for which the inhibition is 4.6%.

Take `Cc1cc2cc3n(c2nn1)N=C(Cl)CC3`: the inhibition is 0.9%.

In the case of `COc1ccc(C)cc1Nc1n[n+](-c2ccccc2)c(-c2cccc(Cl)c2Cl)s1`, the inhibition was 1.4%.

`CN(C)Cc1ccc(F)cc1Sc1cc(Cl)ccc1Cl`: the inhibition was 59% (active).

As to `CCc1nc2c(OCc3ccc(Cl)cc3Cl)cccn2c1N(C)C(=O)C(C)C`, the inhibition was -3.5%.

Regarding `NC1=NC(=O)C(Cc2cccc(Cl)c2Cl)S1` (configuration not stated), the inhibition was 1.7%.
